High-throughput results: PubChem, The Scripps Research Institute Molecular Screening Center
Sampled rows, rich in hits. Any-hit rate of the full collection: about 3.5%.
MITF primary = blocks human microphthalmia-associated transcription factor; O75030; AlphaScreen MITF homodimerization, bead proximity signal; inhibition, % at 2.6 µM; actives 0.91% (n = 650,000); in the data active = inhibition above about 50%;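 note: 0% = vehicle wells with protein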
TEAD-YAP block = TEAD-YAP interaction inhibition; HEK-TIYL cells, TEAD-Gal4/YAP UAS-luciferase luminescence; inhibition, % at 9.12 µM; actives 1.4% (n = 640,000); AID 1259422; in the data active = inhibition above about 32%;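 note: 0% = median of test compound wells and 100% = reference inhibitor wells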
GPR151 ag = human GPR151 activation; actives 1% (n = 650,000); PathHunter beta-arrestin GPR151 cells, luminescence; activation, % at 11.2 µM; Q8TDV0; in the data active = activation above about 4.9%;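 note: 0% = median of compound wells and 100% = cells with positive control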
FBW7 act = human FBW7 E3 ligase activation, primary screen; Q969H0; AlphaScreen FBW7–phospho-cyclin E peptide binding, activator screen; normalized activity (activation), % at 26.1 µM; actives 0.13% (n = 650,000); AID 1259310; in the data active = normalized activity above about 1.9%;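 note: purified mutant Fbw7 with reduced substrate affinity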
Target sequence (Q969H0 whole entry, looked up): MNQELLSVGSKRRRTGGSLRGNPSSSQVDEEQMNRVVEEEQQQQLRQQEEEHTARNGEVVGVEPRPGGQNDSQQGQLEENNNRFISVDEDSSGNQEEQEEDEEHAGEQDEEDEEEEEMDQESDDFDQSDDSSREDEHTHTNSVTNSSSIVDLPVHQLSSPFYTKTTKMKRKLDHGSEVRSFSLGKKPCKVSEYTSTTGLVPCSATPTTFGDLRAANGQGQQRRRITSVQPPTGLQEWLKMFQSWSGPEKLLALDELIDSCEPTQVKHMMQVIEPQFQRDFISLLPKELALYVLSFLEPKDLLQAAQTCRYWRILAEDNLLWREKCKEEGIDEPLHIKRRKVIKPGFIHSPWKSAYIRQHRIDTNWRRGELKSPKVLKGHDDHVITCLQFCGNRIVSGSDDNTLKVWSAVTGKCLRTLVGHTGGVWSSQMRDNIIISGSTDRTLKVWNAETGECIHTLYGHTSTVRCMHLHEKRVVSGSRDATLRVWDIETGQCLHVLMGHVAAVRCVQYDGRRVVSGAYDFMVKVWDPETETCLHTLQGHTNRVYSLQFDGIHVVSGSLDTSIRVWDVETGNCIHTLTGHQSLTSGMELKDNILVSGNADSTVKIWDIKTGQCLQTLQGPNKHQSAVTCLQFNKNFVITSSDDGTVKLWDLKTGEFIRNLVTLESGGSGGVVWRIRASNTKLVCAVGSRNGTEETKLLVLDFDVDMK
GPR151 conf act = confirmation of human GPR151 activators; shares compounds with GPR151 ag; activation, % at 11.2 µM; GPR151 PathHunter beta-arrestin cells, luminescence, 90 min; % of EA-reagent control over plate median; 6,700 tested, under 10 active; AID 1508609;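 active = mean percent activation across replicates above the confirmation screen cutoff of 4.91%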
GPR119 ag = activates human GPR119 in a GPR151 counter-screen. actives 0.3% (n = 6,700). GPR119 PathHunter beta-arrestin cells, luminescence, 90 min; 0 = compound-well median, 100 = enzyme-acceptor control. activation, % at 11.2 µM. shares compounds with GPR151 ag;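 active = mean percent activation in the counterscreen above 29.09%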;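 note: counterscreen on off-target GPR119 to flag nonselective hits from the GPR151 activator screen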
* marks the source's active call; other numbers are inactive results; nt = not tested or not shown.

SMILES | MITF primary | TEAD-YAP block | GPR151 ag | FBW7 act | GPR151 conf act | GPR119 ag
Cc1ccc(OCC(=O)Nc2cccc(-c3nn4c(C)nnc4s3)c2)cc1 | 11.4 | 8.6 | -0.5 | -0.1 | nt | nt
O=C(NCc1ccc(F)cc1)c1cc(-c2ccccc2Cl)nc2ccccc12 | 2.1 | 7.8 | 16.5* | 0.0 | 1.4 | 16.3
CCOc1c(Cl)cc(C(=O)O)cc1OC | -23.4 | -1.3 | 6.4* | -0.2 | 0.7 | 13.2
CC(C)CCOc1ccc(/C=N/n2cnnc2)cc1 | -1.3 | 1.3 | 0.2 | 0.1 | nt | nt
CCOC(=O)N1CCC(n2c(SCc3ccc([N+](=O)[O-])cc3)nc3ccccc3c2=O)CC1 | -7.9 | -7.0 | -1.7 | -0.1 | nt | nt
CCCCNC(=O)C1c2cc(OC)c(OC)cc2C(=O)N(C)C1c1ccc(SC)cc1 (stereo unspecified) | -0.9 | 1.6 | 3.7 | 0.0 | nt | nt
COCCCNc1nc2nonc2nc1N(C)Cc1ccc(F)cc1 | 8.3 | -1.6 | 5.8* | 0.1 | 0.7 | 4.6
CCN(CC)c1cc(Nc2ccc(NC(C)=O)cc2)c([N+](=O)[O-])c2nonc12 | 6.4 | 6.9 | 1.7 | 0.1 | nt | nt
Cc1ccc(NC(=O)c2nn3c(c2Br)NC(c2cccs2)CC3C(F)(F)F)cc1C (stereo unspecified) | -0.2 | -1.3 | 7.1* | 0.1 | 0.1 | -0.1
Cc1ccc(-c2cc(C(F)(F)F)n3ncc(C(=O)NC(C)C)c3n2)cc1 | 4.9 | 0.6 | 5.0* | -0.1 | -0.3 | -4.8
Cc1ccc(N(C(=O)c2ccc(Br)cc2)C2C=CS(=O)(=O)C2)cc1 (stereo unspecified) | -2.2 | 3.4 | 2.6 | 0.3 | nt | nt
Cc1ccc(NC(=O)CSc2nnc(C)s2)c(C)c1 | -2.6 | -11.2 | -0.4 | 0.0 | nt | nt
O=S1(=O)CCC(NS(=O)(=O)c2ccc(S(=O)(=O)NC3CC3)cc2)C1 (stereo unspecified) | -5.6 | -7.7 | 5.2* | 1.2 | -1.1 | -8.8
N#C/C(C(N)=O)=C(/O)C(=O)/C=C(\O)c1ccc(F)cc1 | 6.4 | 6.9 | -0.3 | 0.0 | nt | nt
Cc1ccc(C)c(NC(=S)N(CCCN2CCC(C)CC2)Cc2cccs2)c1 | -5.1 | 3.1 | -0.3 | -0.1 | nt | nt
CSc1ccccc1C(=O)N1CCN(Cc2nnnn2-c2ccc(C)cc2)CC1 | -0.8 | -6.5 | -2.0 | -0.3 | nt | nt
O=C(Nc1ccc(Oc2ccccc2)cc1)Nc1cccc([N+](=O)[O-])c1 | 22.7 | -7.5 | 7.0* | 0.6 | -0.3 | 1.2
O=C(Nc1cccc(S(=O)(=O)NCc2ccco2)c1)c1cc(F)c(F)c(F)c1F | -5.9 | 7.7 | 4.9* | 0.0 | -0.1 | 4.2
COCCNc1ccc2ncc(-c3cccc(F)c3)n2n1 | 9.5 | 25.6 | 1.9 | -0.5 | nt | nt
CCCCCNc1nnnc2c1sc1nc(N3CCOCC3)c3c(c12)CC(C)(C)OC3 | 12.1 | 6.2 | -0.2 | -0.1 | nt | nt
CC(=O)N1CCN(c2c(C)c(C)nc3cc(-c4cccs4)nn23)CC1 | -11.2 | -9.2 | 0.5 | 0.0 | nt | nt
COCCNC(=O)[C@@H]1C[C@H](NCc2cc(C)ccc2C)CN1C1Cc2ccccc2C1 | 3.6 | 3.6 | -0.1 | 1.1 | nt | nt
O=C(Nc1ccc(Cl)cc1)C1CC(c2ccccc2O)=NO1 (stereo unspecified) | -3.6 | -10.9 | 5.5* | -0.1 | -0.8 | -17.2
Cc1cc(C)c(S(=O)(=O)Nc2ccc(Br)cc2)cc1S(=O)(=O)Nc1ccc(Br)cc1 | 18.0 | 13.3 | 0.1 | 0.0 | nt | nt
O=C(Nc1c[nH]c(=O)[nH]c1=O)c1ccc(N2C(=O)C3C4C=CC(C4)C3C2=O)cc1 (stereo unspecified) | 14.8 | 3.5 | 6.7* | 0.2 | -0.5 | 6.2
SMILES | MITF primary | TEAD-YAP block | GPR151 ag | FBW7 act | GPR151 conf act | GPR119 ag
Nc1cccc(-c2cc(Nc3ccc(Oc4ccccc4)cc3)nc(N)n2)c1 | 7.2 | 52.3* | 4.9* | 0.0 | 0.6 | -6.6
COC(=O)C1=C(C)N=c2s/c(=C/c3ccc(F)cc3)c(=O)n2C1c1ccc(OC)c(OC)c1 (stereo unspecified) | 10.6 | -17.6 | 0.8 | 0.1 | nt | nt
Cc1ccc(C(=O)NC(C)C2CC3CCC2C3)cc1 (stereo unspecified) | -0.2 | -12.2 | 10.4* | -0.1 | 0.8 | 2.8
COCc1cc(C)nc(SCC(=O)O)c1C#N | 0.7 | 6.1 | 5.9* | -0.2 | -0.4 | -9.6
COc1ccc(C(=O)c2sc3nc(C)cc(C)c3c2N)c(OC)c1 | 1.7 | -4.8 | 7.0* | 1.5 | -0.1 | 8.5
COC(=O)c1ccc(N2C(=O)CC(NCCc3ccccc3F)C2=O)cc1 (stereo unspecified) | 0.9 | 6.5 | 1.5 | 0.0 | nt | nt
Cc1cn2c(=O)c(C(=O)N(C)CC(=O)N(C)C)cnc2s1 | -0.8 | 2.2 | -0.6 | -0.1 | nt | nt
Cc1ccccc1NS(=O)(=O)c1ccc(-c2ccc(-n3cnnn3)cc2)cc1 | -1.4 | -13.4 | 5.7* | -0.2 | 1.3 | 11.7
Cc1cc(S(=O)(=O)Nc2cc3c4c(c2)C(C)C(=O)N4CCC3)ccc1F (stereo unspecified) | 6.8 | 4.7 | -1.3 | -0.1 | nt | nt
Cc1cccc(NC(=O)C(=S)NC2CCCC2)c1C | -12.3 | -26.4 | 8.2* | 0.2 | 0.6 | 9.3
CCN(CC)c1ccc2c(C)cc(=O)oc2c1 | -4.9 | -12.8 | 2.1 | 0.6 | nt | nt
O=C(CSc1nc2ccc(Br)cc2c2nc3ccccc3n12)c1ccc(F)cc1 | 15.9 | 11.6 | 0.4 | 0.2 | nt | nt
C=CCNc1nc(-c2ccc(OC)c3ccccc23)cs1 | 16.3 | 0.2 | 5.4* | 0.0 | -0.1 | -4.0
COc1cccc2c1CC(C(=O)Nc1ccc(-c3cn[nH]c3C)cc1OCCN(C)C)CO2 (stereo unspecified) | 10.1 | 7.4 | 6.8* | 0.1 | -0.2 | -2.2
Cn1c(N/N=C\c2cccs2)cc(=O)n(C)c1=O | 7.2 | -0.2 | 6.6* | -0.1 | 0.0 | -0.7
OC(CNc1ccccc1)CN1c2ccccc2Sc2ccccc21 (stereo unspecified) | 9.1 | 0.4 | -0.1 | 0.5 | nt | nt
COc1ccc(CCNc2ccnc(-c3ccc(C(N)=O)cc3)n2)cc1 | 4.9 | 2.8 | -1.5 | 0.2 | nt | nt
CCCOc1ccc([N+](=O)[O-])cc1C=C1C(=O)NC(=S)NC1=O | -0.2 | 5.7 | 5.1* | -0.2 | -0.1 | -3.5
CC1CCCN(C(=O)NC2(C(F)(F)F)Oc3ccccc3O2)C1 (stereo unspecified) | 7.3 | -15.1 | 5.7* | 0.2 | 1.0 | 6.8
CC(C)(C)c1nnc(NC(=O)c2ccc(Cl)nc2Cl)s1 | -9.6 | -39.1 | 8.1* | 0.1 | -1.1 | -5.2
COCCCNc1nc2nonc2nc1N1CCN(C2CCCC2)CC1 | -0.6 | 2.4 | 5.7* | -0.1 | 1.3 | 10.8
Cc1cccc(C(=O)Nn2c(-c3ccc(Br)cc3)nc3ccccc3c2=O)c1 | 21.8 | 0.6 | -0.6 | 0.2 | nt | nt
Cc1ccc(NC(=O)COC(=O)CCc2ccco2)cc1C | -10.0 | 4.5 | 6.3* | 0.2 | 0.1 | 4.3
CN=C(NS(=O)(=O)c1ccc(Br)cc1)c1ccccc1 | -10.9 | 0.5 | -0.8 | 0.0 | nt | nt
Cc1ccc(CCNS(=O)(=O)c2ccc3c(c2)OCCN3C)cc1 | 1.7 | 6.8 | 5.4* | -0.1 | 2.5 | 3.6
